# Experimental data reported in PubChem BioAssay (NCATS).
# Values joined by “and” are separate entries in the source; they are usually repeats but may differ in a detail not shown here. Equal values may be shown once. Records with an inconclusive call do not appear. Where a call stands in place of a potency, no number is given. Active and inactive are the calls of the source. Unless noted, the call rests on the fitted dose curve; in most records, active means well fitted curve in the direction sought with a large enough effect; inconclusive means small, poorly fitted or top-dose-only effect, or another doubt; inactive means no such curve, though single readings can be large; an effect the other way counts as inactive or inconclusive.
# Columns and labels:
# [1] = target: Calcium and integrin-binding protein 1 (Homo sapiens) (UniProt Q99828); assay: Primary qHTS for Identification of Calcium Integrin Binding Protein 1 (CIB1) Competitor (AID 1508620);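 further: GST tagged CIB1 binding a fluorescein labelled alphaIIb integrin peptide tracer; top concentration of the series differs between compounds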
# Procedure, shortened: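 Fluorescence polarization competition: CIB1-GST (1 uM final) preincubated with compound 15 min at room temperature, then FITC-labeled alphaIIb peptide (100 nM final) added for another 15 min. Polarization read at Ex 480/Em 540.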
# [2] = target: Cytochrome P450 2C9 (Homo sapiens) (UniProt P11712); assay: Cytochrome P450 family 2 subfamily C member 9 (CYP2C9) small molecule antagonists: luciferase biochemical (cell-free) qHTS assay (AID 1645842; active means well fitted curve in the direction sought with a large enough effect in the repeat runs; an effect the other way counts as inactive or inconclusive; further: nearly all actives have a fitted effect of over 55% in size; further: potency means the concentration at half of the fitted maximal effect; on activity change, negative = inhibition: series mostly up to about 57 µM)
# Procedure, shortened: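 Luminescence, after 20 min with luciferin detection reagent, reflected CYP2C9 turnover during a 1 h NADPH-driven reaction at 37C. Enzyme-substrate mix contained 0.4% bovine serum albumin and was preincubated with compound 10 min at room temperature.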
# [3] = Primary qHTS for inhibitors of nuclear receptor binding SET domain protein 2 (NSD2) in an isogenic RCH-ACV NSD2 p.E1099K mutant (9B) (AID 1645876); further: nearly all actives have a fitted effect of over 70% in size; further: potency means the concentration at half of the fitted maximal effect
# [4] = Primary qHTS for inhibitors of nuclear receptor binding SET domain protein 2 (NSD2) in an RCH-ACV wild type WT cells (2C) (AID 1645877); further: nearly all actives have a fitted effect of over 70% in size; further: potency means the concentration at half of the fitted maximal effect
# [5] = target: Catechol O-methyltransferase (Homo sapiens) (UniProt P21964); assay: Confirmatory Screen for Target Class Profiling of Small Molecule Inhibitors of Methyltransferases (AID 1745852); conditions: MTase-Glo luminescence, SAH detection, recombinant enzyme; measured here: COMT max response; stronger effect = lower value
# [6] = target: N-terminal Xaa-Pro-Lys N-methyltransferase 1 (Homo sapiens) (UniProt Q9BV86); assay: Confirmatory qHTS for Inhibitors of N-terminal methyltransferase 1 (NTMT1): MTaseGlo Assay (AID 1645874); further: nearly all actives have a fitted effect of over 65% in size; further: potency means the concentration at half of the fitted maximal effect;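 on activity change, negative = inhibition: luminescence from SAH made as NTMT1 methylates SPKRIA peptide using SAM; series mostly up to about 100 µM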
# Procedure, shortened: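 Compounds are incubated with 125 nM NTMT1 and 100 uM SAM for 15 min before the SPKRIA peptide (1 uM) starts a 30 min room-temperature methylation. SAH is measured by coupled luciferase luminescence and curves fitted to a Hill equation.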
# Catechol O-methyltransferase (Homo sapiens), sequence (P21964 whole entry, looked up): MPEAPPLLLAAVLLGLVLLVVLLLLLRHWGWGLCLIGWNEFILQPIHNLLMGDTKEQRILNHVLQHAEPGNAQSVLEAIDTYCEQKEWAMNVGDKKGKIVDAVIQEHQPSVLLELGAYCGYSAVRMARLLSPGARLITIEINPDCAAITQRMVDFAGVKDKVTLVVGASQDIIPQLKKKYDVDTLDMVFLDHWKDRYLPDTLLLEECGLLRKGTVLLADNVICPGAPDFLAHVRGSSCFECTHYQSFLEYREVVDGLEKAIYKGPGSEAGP
# Cytochrome P450 2C9 (Homo sapiens), sequence (P11712 whole entry, looked up): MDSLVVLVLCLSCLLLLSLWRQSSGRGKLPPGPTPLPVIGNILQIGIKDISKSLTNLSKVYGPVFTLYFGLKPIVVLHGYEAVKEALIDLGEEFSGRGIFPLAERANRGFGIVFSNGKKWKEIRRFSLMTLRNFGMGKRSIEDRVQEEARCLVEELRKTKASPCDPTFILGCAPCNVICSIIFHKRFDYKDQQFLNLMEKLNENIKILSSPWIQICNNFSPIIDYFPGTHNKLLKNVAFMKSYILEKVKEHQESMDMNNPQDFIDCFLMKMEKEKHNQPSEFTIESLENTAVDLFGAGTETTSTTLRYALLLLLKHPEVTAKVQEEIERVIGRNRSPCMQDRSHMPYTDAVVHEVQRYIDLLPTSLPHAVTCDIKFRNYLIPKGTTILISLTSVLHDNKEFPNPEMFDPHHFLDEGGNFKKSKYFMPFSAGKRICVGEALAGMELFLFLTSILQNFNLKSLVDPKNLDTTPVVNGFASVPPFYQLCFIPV
# Calcium and integrin-binding protein 1 (Homo sapiens), sequence (Q99828 whole entry, looked up): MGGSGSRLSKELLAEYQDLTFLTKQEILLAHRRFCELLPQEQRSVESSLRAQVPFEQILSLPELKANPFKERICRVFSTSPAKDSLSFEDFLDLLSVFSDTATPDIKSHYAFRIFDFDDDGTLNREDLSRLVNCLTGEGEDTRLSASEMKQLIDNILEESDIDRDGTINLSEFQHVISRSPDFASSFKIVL
# N-terminal Xaa-Pro-Lys N-methyltransferase 1 (Homo sapiens), sequence (Q9BV86 whole entry, looked up): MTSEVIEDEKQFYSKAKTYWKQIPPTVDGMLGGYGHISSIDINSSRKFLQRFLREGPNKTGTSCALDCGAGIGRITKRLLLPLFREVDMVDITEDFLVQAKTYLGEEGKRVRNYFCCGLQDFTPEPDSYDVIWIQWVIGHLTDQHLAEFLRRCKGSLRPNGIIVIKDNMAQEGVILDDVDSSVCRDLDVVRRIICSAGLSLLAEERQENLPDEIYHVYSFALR
compound,measurement,setting,value
C[C@@H]([C@@H](O)c1ccc(O)cc1)N1CCC(O)(c2ccccc2)CC1,Potency,[1],inactive
same,Potency,[2],inactive
same,Potency,[3],inactive
same,Potency,[4],inactive
CC(C)Oc1ccc(C(=O)NC(CNC(=O)CN(C)C)Cc2ccc(-c3cn4cccc(C(C)O)c4n3)cc2)cc1Cl (configuration not stated),Potency,[1],inactive
same,Potency,[2],13500 nM (active)
same,Potency,[3],163 nM (active)
same,Potency,[4],64.9 nM (active)
O=C(C(c1ccccc1)c1ccccc1)N1CCN(CC(O)COc2cccc3ncccc23)CC1 (configuration not stated),Potency,[1],inactive
same,Potency,[2],12000 nM (active)
same,Potency,[4],14.5 µM (active) and 20.9 µM (active)
C[C@H]1C(=O)N2c3ccccc3[C@@]3(O)C[C@@H]4C(=O)N[C@](C)(c5nc6ccccc6c(=O)n54)N1[C@@H]23,Potency,[1],inactive
same,Potency,[3],inactive
C/C=C1\[C@H](O[C@@H]2O[C@H](CO)[C@@H](O)[C@H](O)[C@H]2O)OC=C(C(=O)OC)[C@H]1CC(=O)OC[C@H]1O[C@@H](OCCc2ccc(O)cc2)[C@H](O)[C@@H](O)[C@@H]1O,Potency,[1],inactive
same,Potency,[3],inactive
CN(C)C/C=C/C(=O)Nc1cccc(C(=O)Nc2ccc(Nc3nccc(-c4cccnc4)n3)cc2)c1,Potency,[1],inactive
same,Potency,[2],inactive
same,Potency,[3],649 nM (active)
same,Potency,[4],578 nM (active)
same,activity,[5],-2.53%
COc1cc2c(cc1O)CC[C@H]1[C@@H]2CC[C@]2(C)[C@H](O)CC[C@@H]12,Potency,[1],inactive
same,Potency,[6],39800 nM (active)
same,Potency,[3],1450 nM (active)
same,Potency,[4],916 nM (active)
same,activity,[5],-76.8%
C=C1C(OC(C)=O)CCC2(C)CC3(OC)OC(=O)C(C)=C3CC12 (configuration not stated),Potency,[1],inactive
same,Potency,[3],inactive
O=C1CSc2ccccc2N1Cc1cccc(C(F)(F)F)c1,Potency,[1],inactive
same,Potency,[2],inactive
same,activity,[5],-10.1%
COc1ccc(CNC(=O)c2sc3nc(C)cc(C)c3c2N)cc1,Potency,[1],inactive
same,Potency,[2],3790 nM (active)
same,Potency,[4],inactive
COC(=O)C1=CO[C@@H](O[C@@H]2O[C@H](CO)[C@@H](O)[C@H](O)[C@H]2O)[C@@H]2C(COC(C)=O)=C[C@H](O)[C@H]12,Potency,[1],inactive
same,Potency,[3],inactive
OC/C=C/C=C/[C@H]1Cc2cc(O)cc(O)c2O1,Potency,[1],inactive
same,Potency,[3],inactive
c1cn2cc(-c3ccc4cn[nH]c4c3)nc(Nc3ccc(N4CCOCC4)cc3)c2n1,Potency,[1],inactive
same,Potency,[2],601 nM (active)
same,Potency,[3],325 nM (active)
same,Potency,[4],409 nM (active)
same,activity,[5],-53.7%
O=C1CCC(=O)N(O)CCCCCNC(=O)CCC(=O)N(O)CCOCCNC(=O)CCC(=O)N(O)CCCCCN1,Potency,[1],inactive
same,Potency,[3],inactive
Cc1cc(C)nc(NS(=O)(=O)c2ccc(NC(=S)NC(=O)COc3ccc(Br)cc3Cl)cc2)n1,Potency,[1],inactive
same,Potency,[2],10700 nM (active)
same,Potency,[3],inactive
same,Potency,[4],inactive
COc1cc2c3c(cc4ccccc4c3c1O)NC2=O,Potency,[1],inactive
same,Potency,[3],inactive
Cc1cc(Nc2ccc(NC(=O)c3ccc(Nc4ccnc5ccccc45)cc3)cc2)nc(N)n1,Potency,[1],inactive
same,Potency,[2],inactive
same,Potency,[3],1830 nM (active)
same,Potency,[4],817 nM (active)
same,activity,[5],-15.9%
CC(Oc1cc(-n2cnc3ccc(CN4CCN(C)CC4)cc32)sc1C(N)=O)c1ccccc1C(F)(F)F (configuration not stated),Potency,[1],inactive
same,Potency,[6],21400 nM (active)
same,Potency,[3],578 nM (active)
same,Potency,[4],649 nM (active)
same,activity,[5],-36.6%
CC1(C)CC(=O)C2=C(C1)NC(=S)NC2c1cccc(O)c1 (configuration not stated),Potency,[1],inactive
same,Potency,[2],2130 nM (active)
same,Potency,[3],728 nM (active)
same,Potency,[4],817 nM (active)
CC(=O)OCC1(O)CCC2C(COC3OC(CO)C(O)C(O)C3OC(=O)/C=C/c3ccc(O)cc3)=COC(OC(=O)CC(C)C)C21 (configuration not stated),Potency,[1],inactive
same,Potency,[3],inactive
COc1cc(OC)cc(C(=O)Nc2ccc(Cl)c(-c3nc4ccc(N(C)C)cc4[nH]3)c2)c1,Potency,[1],inactive
same,Potency,[2],1690 nM (active)
same,activity,[5],-4.1%
COc1ccc(CNC(=O)c2cc(-c3cncc(C)c3)ncc2-c2nccs2)nc1OC,Potency,[1],inactive
same,Potency,[2],4250 nM (active)
same,Potency,[3],inactive
same,Potency,[4],inactive
C/C=C/c1ccc2oc(-c3ccc(O)c(OC)c3)c(C)c2c1,Potency,[1],inactive
same,Potency,[6],inactive
same,Potency,[3],14500 nM (active)
same,Potency,[4],16300 nM (active)
Cc1cc(NC(=O)Nc2ccc(F)c(F)c2)n(-c2ccccc2)n1,Potency,[1],inactive
same,Potency,[2],12000 nM (active)
same,Potency,[3],inactive
same,Potency,[4],inactive
COc1ccc(-c2cnc3ccc(NCc4ccc(S(N)(=O)=O)cc4)nn23)cc1OC,Potency,[1],inactive
same,Potency,[2],6740 nM (active)
same,Potency,[3],9160 nM (active)
same,Potency,[4],7280 nM (active)
same,activity,[5],-34.5%
Cc1cc2c(c(=O)[nH]1)OC(C(O)CC(C)C)O2 (configuration not stated),Potency,[1],inactive
same,Potency,[6],inactive
same,Potency,[3],inactive
CN=C(N)NCCCCC/C=C(/C)CC(C)C1OC(=O)C(C)C(O)/C=C/C(C)C(O)CC(O)C(C)C(O)CCC(C)C(O)CC2(O)OC(CC(OC(=O)CC(=O)O)CC(O)CC(O)C(C)C(O)/C(C)=C/CCC1C)CC(O)C2O (configuration not stated),Potency,[1],inactive
same,Potency,[3],3880 nM (active)
COc1ccc(C(=O)n2c(C)c(Cc3cccc(O[C@@H](C)C(=O)O)c3)c3cc(OC(F)(F)F)ccc32)cc1,Potency,[1],inactive
same,Potency,[2],19000 nM (active)
same,Potency,[3],inactive
same,Potency,[4],inactive
NC(=O)c1cccc(-c2cc(OC(=O)NC3CCCCC3)ccc2O)c1,Potency,[1],inactive
same,Potency,[6],inactive
C=C1CCC2C(C)(C)C(O)CCC2(C)C1CCC(C)CCOC(C)=O (configuration not stated),Potency,[1],inactive
same,Potency,[3],inactive
COc1c2c(c(C)c3c1C(=O)OC3)O[C@@]1(C)CC(O)C(C(C)(C)O)[C@](C)(CCC(=O)O)[C@H]1C2 (some centres not stated),Potency,[1],inactive
same,Potency,[3],inactive
Cc1cn(C2C=CC(CO)O2)c(=O)[nH]c1=O (configuration not stated),Potency,[1],inactive
same,Potency,[3],inactive
FC(F)(F)c1cc(-c2ncn(/C=C\c3nnco3)n2)cc(C(F)(F)F)c1,Potency,[1],inactive
same,Potency,[3],2300 nM (active)
C[C@@H]1CCC2C(C)(C)[C@H](O)CC[C@]2(C)[C@@]12Cc1c(O)cc3c(c1O2)CNC3=O (some centres not stated),Potency,[1],inactive
same,Potency,[3],inactive
CC1=CC(=O)[C@]2(O[C@@H]3O[C@@H](C)[C@H](O)[C@@H](O)[C@H]3OC(=O)/C=C/c3ccccc3)C=CO[C@@H](O[C@@H]3O[C@H](CO)[C@@H](O)[C@H](O)[C@H]3O)[C@H]12,Potency,[1],inactive
same,Potency,[3],inactive
same,Potency,[4],inactive
C[C@@H]1O[C@@H](O[C@H]2[C@H](OC(=O)[C@]34CCC(C)(C)C[C@H]3C3=CCC5[C@@]6(C)CC[C@H](O[C@@H]7O[C@H](C(=O)O)[C@@H](O)[C@H](O)[C@H]7O[C@@H]7O[C@H](CO)[C@H](O)[C@H](O)[C@H]7O)[C@@](C)(C=O)C6CC[C@@]5(C)[C@]3(C)C[C@H]4O)O[C@H](C)[C@H](O[C@@H]3O[C@H](C)[C@H](O)[C@H](O)[C@H]3O)[C@@H]2O)[C@H](O)[C@H](O)[C@H]1O[C@@H]1OC[C@@H](O)[C@H](O[C@@H]2O[C@H](CO)[C@@H](O)[C@H](O)[C@H]2O)[C@H]1O (some centres not stated),"activity change, negative = inhibition",[1],-0.579% [at 12.4 µM] (inactive)
same,"activity change, negative = viability loss",[3],-94% [at 4.96 µM] (inactive)
same,"activity change, negative = cell killing",[4],-94% [at 4.96 µM] (inactive)
Nc1ncnc2c([C@@H]3N[C@H](CO)[C@@H](O)[C@H]3O)c[nH]c12,Potency,[1],inactive
same,Potency,[3],inactive
COc1ccc(-c2c(-c3cc(C(=O)O)ccn3)ncn2C)cc1,Potency,[1],inactive
same,Potency,[3],inactive
same,Potency,[4],inactive
C=C1C(=O)O[C@H](CCC)[C@H]1C(=O)O,Potency,[1],inactive
same,Potency,[3],inactive
same,Potency,[4],inactive
CC1(CCOC2OC(CO)C(O)C(O)C2O)CCC23OC2(C1)C(O)CC1C(C)(C(=O)O)CCCC13C (configuration not stated),Potency,[1],inactive
same,Potency,[3],inactive
same,Potency,[4],inactive
CC(C)(O[C@@H]1O[C@H](CO)[C@@H](O)[C@H](O)[C@H]1O)C(OC(=O)/C=C\c1ccc(O)cc1)C(=O)OCc1ccc(O[C@@H]2O[C@H](CO)[C@@H](O)[C@H](O)[C@H]2O)cc1 (some centres not stated),Potency,[1],inactive
same,Potency,[3],inactive
same,Potency,[4],inactive
CC1CCC2(C=O)C(CO)=CCCC2C1(C)CC(=O)O (configuration not stated),Potency,[1],inactive
same,Potency,[3],inactive
same,Potency,[4],inactive
CC1=C(/C=C/C(C)=C\C=C\C(C)=C/C(=O)O)C(C)(C)CCC1,Potency,[1],inactive
same,Potency,[3],inactive
